Screening data (PubChem BioAssay)
BCLXL inh – Bcl-xL (human) inhibition; inhibition, % at 10.9 µM; hit rate 0.7% among 320,000; Q07817; GST-Bcl-xL / FITC-Bim BH3 peptide fluorescence polarization; AID 2129;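 active = inhibition above the mean of all tested compounds plus 3 SD, cutoff set per campaign, cut at about 30% in these data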;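 also: inhibitors lower millipolarization by displacing the labeled peptide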
GLD-1 RNA inh – GLD-1-TGE RNA interaction inhibition (C. elegans) | hit rate 0.44% among 320,000 | Q17339 | AID 2280 | purified GLD-1 + fluorescein TGE RNA, fluorescence polarization | inhibition, % at 5.96 µM;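 active = percent inhibition above a per-plate cutoff, the plate mean of test compounds plus 3 SD, cut at about 30% in these data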
Target sequence (Q17339 whole entry, looked up): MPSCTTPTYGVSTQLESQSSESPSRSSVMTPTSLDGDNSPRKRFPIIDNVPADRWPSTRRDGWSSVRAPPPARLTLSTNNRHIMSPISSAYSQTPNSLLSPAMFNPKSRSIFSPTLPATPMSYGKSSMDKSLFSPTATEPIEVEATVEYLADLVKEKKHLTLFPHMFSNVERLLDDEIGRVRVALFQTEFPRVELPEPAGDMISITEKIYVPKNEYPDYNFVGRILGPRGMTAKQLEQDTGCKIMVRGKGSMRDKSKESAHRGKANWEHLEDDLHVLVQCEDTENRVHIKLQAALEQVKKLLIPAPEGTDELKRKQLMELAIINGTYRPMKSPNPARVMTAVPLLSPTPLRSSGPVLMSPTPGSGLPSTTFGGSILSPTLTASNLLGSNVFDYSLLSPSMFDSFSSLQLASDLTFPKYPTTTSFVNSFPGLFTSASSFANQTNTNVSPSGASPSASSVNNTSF
MEX-5 binding – C. elegans MEX-5 TCR-2 RNA binding activity. hit rate 0.38% among 300,000. Q9XUB2. MEX-5/FITC-TCR2 RNA binding, fluorescence polarization; active compounds read low. activity score (negative = inhibition of binding), % at 10 µM. AID 1832;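 active = inhibition past about -25% in most replicates, and total fluorescence under double the plate's negative control median, limit read from the data; inconclusive = replicates evenly split on the limit, or fluorescence at least double controls; inactive = too little inhibition in most replicates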
eLon inh – inhibits E. coli Lon protease; inhibition, % at 7.94 µM; P0A9M0; hit rate 0.42% among 360,000; purified E. coli Lon protease, fluorescence polarization; in the data active = inhibition above about 13%, passing the limit was not always enough
EBV gp42 inh – inhibitors of Epstein-Barr virus glycoprotein 42; Q1HVG2; inhibition, % (tested at 21.74 µM); Fluorescence polarization binding assay, mP read-out; hit rate 0.42% among 220,000; in the data active = inhibition above about 50%
Numbers stand for hits; – = inactive; ? = inconclusive; · = no result given. Only some compounds are listed: those with a hit (about 1.3% of all), similar ones and a draw of the others.

SMILES | BCLXL inh | GLD-1 RNA inh | MEX-5 binding | eLon inh | EBV gp42 inh
COC1=CC(C)C2CC3OC(O)CC4C(C)=C(OC)C(=O)C(C2(C)C1=O)C34C (configuration not stated) | · | · | · | – | ·
COC(=O)CCCC1=CC2=CC(=O)C(C)(OC(=O)CCc3ccccc3)C(=O)C2=CO1 (configuration not stated) | 46 | 48 | – | – | –
Cc1ccc(Cn2c(=N)c(C(=O)NCc3ccco3)cc3c(=O)n4ccccc4nc32)cc1 | – | – | – | – | –
COCCn1c(=N)c(C(=O)NCc2ccco2)cc2c(=O)n3cc(C)ccc3nc21 | 72 | 56 | – | – | –
Cc1cccc(S(=O)(=O)N2CCn3cccc3C2C)c1 (configuration not stated) | – | – | · | – | ·
S=C(Nc1ccc2nsnc2c1)N1CCCCC1 | – | – | · | – | –
Oc1ccc2cccnc2c1 | 40 | – | – | – | –
CCCCC1=CC2=CC(=O)C(C)(O)C(=O)C2=CO1 (configuration not stated) | – | – | ? | · | ·
COc1ccc(NC(=O)COc2cccc(C(F)(F)F)c2)cn1 | 71 | 61 | – | – | ·
CC(=O)Nc1cccc(-c2ccnc3c2CC(C(=O)NCc2ccc(F)c(F)c2)O3)c1 (configuration not stated) | · | · | · | – | ·
COc1cc(C(c2c(C)[nH][nH]c2=O)c2c(C)[nH][nH]c2=O)cc([N+](=O)[O-])c1O | – | – | -81 | – | –
CCOC(=O)C1=C(O)/C(=C/N(C)C)N=C1C | 36 | – | ? | – | –
CCN(CC)C(=O)CSc1ncnc2c(-c3cccs3)nsc12 | 35.0 | – | · | – | –
Cc1cc([N+](=O)[O-])nn1CC(=O)NNC(=S)Nc1ccc([N+](=O)[O-])cc1 | – | – | -36.9 | – | –
O=C(NC1CCCCC1)c1cccc2c1C(=O)c1ccc(N3CCCC3)cc1S2(=O)=O | · | 31.8 | · | – | ·
CCCCOC(=O)Cn1c2ccc(OC)cc2c2nc3ccccc3nc21 | – | – | -28.4 | – | 79.0
COCC(C)n1c(C)cc(C(=O)COC(=O)CN=C2NS(=O)(=O)c3ccccc32)c1C (configuration not stated) | – | – | – | – | –
CN(Cc1ccc(OC(F)F)cc1)C(=O)/C=C/c1ccc(S(=O)(=O)N2CCOCC2)cc1 | · | – | · | – | ·
CCOC(=O)c1ccc(-c2ccc(C=O)o2)cc1 | – | – | -27 | – | –
CC1(C)Cc2c(C#N)c(N)sc(=S)c2CS1 | 57 | 47 | – | – | –
Cc1ccc(S(=O)(=O)N(C)C[C@@H]2Oc3ccc(NC(=O)CCC(F)(F)F)cc3CC(=O)N([C@@H](C)CO)C[C@@H]2C)cc1 | · | – | · | – | ·
CCCn1c(O)c(CN2CCCCC2)c(C)c(C#N)c1=O | – | – | -51.1 | – | –
CN(C)c1ccc(/C=c2/sc3n(c2=O)NC2(c4ccccc4)N(C)C(=O)N(C)C2(c2ccccc2)N=3)cc1 (configuration not stated) | – | – | – | · | 50
O=C(Nc1ccccc1)c1cc(C2COCCN2C(=O)CCCc2ccccc2)on1 (configuration not stated) | · | · | · | – | ·
CC(Oc1ccccc1C(N)=O)C(=O)Nc1ccc(S(=O)(=O)N2CCCC2)cc1 (configuration not stated) | – | – | – | – | ·
CCN1CCN(Cc2c(O)ccc3c2O/C(=C\C=C\c2ccccc2)C3=O)CC1 | – | – | ? | – | –
CSC1=NS(=O)(=O)c2c(C)nn(C)c2S1 | – | – | – | – | –
CC1COC(Cn2c3ccccc3c3ccccc32)O1 (configuration not stated) | – | – | – | – | –
Cn1cc(/C=C/c2cc[n+](C)cc2)c2cc(Cl)ccc21 | – | 52 | ? | – | ·
CCCCn1c(SCC(=O)Nc2ccc(NC(C)=O)cc2)nc2ccccc2c1=O | – | 74.3 | – | – | ·
